From PubChem
Hits are enriched below; roughly 3.3% of the tested compounds scored in any of these assays.
Arbovirus inh: blocks arbovirus infection; arbovirus infection cell-based antiviral screen; inhibition, % at 10 µM; actives 0.37% (n = 200,000); AID 1251; in the data active means inhibition above about 30%
WT yeast gro inh: growth inhibition of WT yeast, mitochondrial fusion screen; mitochondrial fusion phenotypic screen, WT strain; inhibition, % at 10 µM; actives 2.1% (n = 190,000); in the data active means inhibition above about 58%; tested in S. cerevisiae
ROMK primary: human ROMK K+ channel modulation, primary screen; Tet-inducible ROMK, thallium flux fluorescence; actives lie on both sides; B-score at 10 µM; P48048; actives 2% (n = 130,000);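 active means signal ratio slope over the read window, or its plate-corrected B-score, at least 3 SD from the plate mean, either direction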;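 further: B-score of the F/F0 ratio slope over 7 to 12 s after thallium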
PERK inh: blocks human PERK kinase | Q9NZJ5 | CHO PERK-DD fusion, SEAP luminescence translation reporter | inhibition, % at 5.6 µM | actives 0.17% (n = 220,000) | AID 1416;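 active means inhibition above the mean inhibition of all tested compounds plus 3 SD, set separately per screening campaign, cut at about 2.9% in these data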;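 further: PERK kinase domain activated by AP20187 dimerizer at 100 nM; 0% = DMSO with dimerizer and 100% = rapamycin at 8.4 µM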
Target sequence (Q9NZJ5 whole entry, looked up, the tested form may be a part): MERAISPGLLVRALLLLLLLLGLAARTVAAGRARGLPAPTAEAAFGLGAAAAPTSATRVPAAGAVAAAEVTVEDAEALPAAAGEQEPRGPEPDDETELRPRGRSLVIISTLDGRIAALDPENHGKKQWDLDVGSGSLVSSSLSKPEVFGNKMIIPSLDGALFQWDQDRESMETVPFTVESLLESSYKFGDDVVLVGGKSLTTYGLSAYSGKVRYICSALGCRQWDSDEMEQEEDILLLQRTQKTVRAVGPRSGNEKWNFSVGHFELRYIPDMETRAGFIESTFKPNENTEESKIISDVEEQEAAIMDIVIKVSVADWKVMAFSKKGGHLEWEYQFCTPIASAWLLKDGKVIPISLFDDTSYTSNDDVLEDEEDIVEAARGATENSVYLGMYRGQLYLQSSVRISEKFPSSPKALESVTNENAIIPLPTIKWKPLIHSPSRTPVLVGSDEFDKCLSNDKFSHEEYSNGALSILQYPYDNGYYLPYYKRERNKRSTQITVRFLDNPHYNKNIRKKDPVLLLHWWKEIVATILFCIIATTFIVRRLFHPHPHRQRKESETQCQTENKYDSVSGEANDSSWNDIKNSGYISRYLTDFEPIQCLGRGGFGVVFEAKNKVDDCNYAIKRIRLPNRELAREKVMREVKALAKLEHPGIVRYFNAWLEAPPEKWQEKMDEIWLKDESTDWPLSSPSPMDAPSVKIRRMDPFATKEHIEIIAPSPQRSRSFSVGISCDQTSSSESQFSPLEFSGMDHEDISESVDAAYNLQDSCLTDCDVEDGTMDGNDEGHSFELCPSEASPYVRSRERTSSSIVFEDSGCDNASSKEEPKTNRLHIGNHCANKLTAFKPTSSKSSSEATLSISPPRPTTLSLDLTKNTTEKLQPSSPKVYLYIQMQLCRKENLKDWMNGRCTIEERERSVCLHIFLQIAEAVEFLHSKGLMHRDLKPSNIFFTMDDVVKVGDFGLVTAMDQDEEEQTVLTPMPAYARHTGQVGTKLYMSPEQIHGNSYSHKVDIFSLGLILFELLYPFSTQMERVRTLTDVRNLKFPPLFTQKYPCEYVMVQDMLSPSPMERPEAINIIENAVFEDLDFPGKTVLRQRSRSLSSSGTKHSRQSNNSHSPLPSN
ROMK retest: human ROMK channel modulation, retest confirmation; shares compounds with ROMK primary; ROMK thallium flux, fluorescence ratio; hits give low values; normalized thallium flux (F/F0 slope) at 10 µM; actives 54% (n = 3,000); AID 1917;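 active means Flux at 10 µM at least 3 SD below or above vehicle control mean in one or both replicates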
* marks the source's active call; other numbers are inactive results; · = no result shown; ! = a repeat was not active.

SMILES	Arbovirus inh	WT yeast gro inh	ROMK primary	PERK inh	ROMK retest
Oc1c(Br)cc(Br)cc1C=NCc1ccc(F)cc1	2	14	3.3*	1	0.12*
CCCCCCNC(=O)CCCCCNS(=O)(=O)c1ccc(OC)cc1	-6	5	-1	0	·
CC1(C)C(=O)OC(c2cccc([N+](=O)[O-])c2)C2(CCCCC2)C1=O (stereo not drawn)	3	-8	0.37	1	·
Cc1cc(C)c(S(=O)(=O)Nc2cccc(/C=C/C(=O)O)c2)c(C)c1	3	-12	·	1	·
N#C/C(=C/c1cc(Br)cs1)C(=O)NCC1CCCO1 (stereo not drawn)	-1	8	·	0	0.064*
CC(=O)Nc1ccc(/C=N/Nc2nc3ccccc3[nH]2)cc1	-6	-14	·	0	·
CC(C)(C)c1ccc(C(=O)Nc2sc3c(c2C(=O)O)CCC3)cc1	32*	2	0.23	0	0.074
O=C(COC(=O)C1COc2ccccc2O1)NC(=O)NC1CCCC1 (stereo not drawn)	3	7	0.6	0	·
COc1cccc(NC(=O)Cc2nnc(SCC(=O)c3ccccc3)n2C)c1	16	-12	·	0	·
Cc1ccc(N2CCN(C(=O)CN3C(=O)c4ccccc4C3=O)CC2)cc1	0	-8	1.9*	0	0.074
O=Cc1ccc(-c2ccccc2OC(F)(F)F)o1	6	-8	3.8*	0	0.11*
CCC(C)(C(=O)NC1CCCCC1)N(CC1CCCO1)C(=O)Cc1cccs1 (stereo not drawn)	-3	-6	-7.8*	1	0.075
Cc1cccc(OCc2n(CC(=O)OC3CC(C)CCC3C(C)C)c3ccccc3[n+]2C)c1 (stereo not drawn)	-29	43	-6.2*	0	0.037*
C=CCSc1nnc(NC(=O)COc2ccccc2)s1	7	2	-0.95	-1	·
COc1ccc(/C=N/NC(=O)CN2CCN(Cc3ccccc3)CC2)cc1Br	·	·	·	0	·
COC(=O)c1scc(C)c1-n1ccc(C(=O)C(=O)N(C)C)c1	10	-8	0.41	1	·
O=C(CN1CCN(C(c2ccccc2)c2ccccc2)CC1)NC(=O)NCc1ccco1	-4	4	-0.4	-1	·
CN(C)c1ccc(/C=C/c2cccc[n+]2[O-])cc1	·	·	-4.4*	0	0.054*
Cn1c(CC(=O)Nc2ccccc2)c(Sc2ccccc2)c2ccccc21	-14	0	0.22	1	·
CCCCCN(C(=O)CN1CCC(Cc2ccccc2)CC1)c1c(N)n(CCCC)c(=O)[nH]c1=O	-3	7	-3.2*	1	0.061*
CC1Cc2nc(SCC(=O)N3CCN(c4ccccc4)CC3)n(CCc3ccccc3)c(=O)c2S1 (stereo not drawn)	-16	3	·	-1	0.064*
CN(C)CC/C=C1\c2cc(F)ccc2CSc2ccccc21	-15	15	-3.2*	0	0.061*
Cc1nnc(Sc2cc(NCCO)c([N+](=O)[O-])c3nonc23)s1	-39	-13	-7.2*	0	0.057*
Fc1ccc(-c2cnn3c(-c4ccncc4)ccnc23)cc1	-2	-4	0.55	1	·
Cc1cccc(-c2cc3nc4c(c(N5CCCC(O)C5)n3n2)CCC4)c1 (stereo not drawn)	-20	17	-0.69	-1	·
SMILES	Arbovirus inh	WT yeast gro inh	ROMK primary	PERK inh	ROMK retest
COc1ccc(C2CC(C(F)(F)F)n3ncc(C(=O)Nc4c(C)n(C)n(-c5ccccc5)c4=O)c3N2)cc1 (stereo not drawn)	1	-22	-6.1*	0	0.076
CSc1nc(C)cc(OCC(=O)N/N=C/c2ccccc2O)n1	-27	-14	2.9*	0	0.081
Cc1cccc2c1NC1(CCCC1)CC2C (stereo not drawn)	·	·	·	1	·
CCN(CC)C(=O)CC(c1ccccc1)c1ccco1 (stereo not drawn)	10	4	·	0	0.084
O=C1CC(C(=O)N(c2ccc(F)cc2)C(C(=O)NC2CCCC2)c2ccccn2)CS1 (stereo not drawn)	0	4	-0.33	-1	·
Cc1cc(N)c2cc(NC(=O)/C=C/c3ccccc3Cl)ccc2n1	·	·	·	0	0.055*
COc1ccc(CNC(=S)NCc2ccc(OC)cc2)cc1	3	4	0.87	0	·
N#C/C(=C(/O)C(Cl)(Cl)Cl)c1nc2ccccc2[nH]1	·	·	-4.9*	0	0.045*
